# Measurements from PubChem BioAssay (NCATS).
# Values joined by “and” are separate entries in the source; they are usually repeats but may differ in a detail not shown here. Equal values may be shown once. Inconclusive results are not listed. Active and inactive are the calls of the source. Calls follow the shape of the dose curve; as a rule, active = well fitted cell-killing curve with a large enough effect; inconclusive = small, poorly fitted or top-dose-only effect, or effect the other way; inactive = no such curve, though single readings can be large or run the other way.
# Assay: Viability qHTS for spleen associated tyrosine kinase inhibitor (SYKi) naive MV4-11 cells (AID 1963823); also: nearly all actives have a fitted effect of over 40% in size
# Settings: MV4-11 AML viability, CellTiter-Glo luminescence, 72 h; series mostly up to 45 µM; viability (% of control): at the top concentration
# Procedure, shortened: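 Viability of MV4-11 AML cells lacking prior SYK inhibitor exposure is scored by CellTiter-Glo luminescence following 72 hr compound incubation at 37 C, 5% CO2, seeded at 500 cells per well.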
# Potency is read from the fitted curve at half-maximal effect.
Structure (SMILES),viability (% of control),Potency
COc1ccc(C(O)C(C)OC2OC(CO)C(O)C(O)C2O)cc1 (centres undefined),93.1% (inactive),
O=C(O[C@H]1[C@@H]2C=CO[C@@H](O[C@@H]3O[C@H](CO)[C@@H](O)[C@H](O)[C@H]3O)[C@@H]2[C@@]2(CO)O[C@@H]12)c1ccc(O)cc1,88% [at 17.3 µM] (inactive),
CC(=O)O[C@H]1[C@H](O[C@H]2[C@@H]3C=CO[C@@H](O[C@@H]4O[C@H](CO)[C@@H](O)[C@H](O)[C@H]4O)[C@@H]3[C@@]3(CO)O[C@@H]23)O[C@@H](C)[C@H](OC(=O)/C=C/c2ccccc2)[C@H]1OC(=O)/C=C/c1ccccc1,88.5% [at 9.25 µM] (inactive),
O=C(OC[C@H]1O[C@H](O[C@H]2CO[C@H](CO)[C@@H](O)[C@@H]2O)[C@H](O)[C@@H](O)[C@H]1O)c1ccccc1,68.8% [at 17.3 µM] (inactive),
CCN=C1N[C@@H]2[C@@H](O)[C@H](O)[C@@H](CO)O[C@@H]2S1,77.5% (inactive),
CC(O)/C=C/C1(O)C(C)C(O[C@@H]2O[C@H](CO)[C@@H](O)[C@H](O)[C@H]2O)C(O)CC1(C)C (some centres undefined),67.9% [at 17.3 µM] (inactive),
Cn1cnc2c(NCc3ccccc3)nc(NCCO)nc21,97.2% (inactive),
CC1=C(C)C(=O)OC(C(C)(O)C2CCC3C4CC=C5CC(OC6OC(COC7OC(CO)C(O)C(O)C7O)C(O)C(O)C6O)CC(O)C5(C)C4CCC32C)C1 (centres undefined),65.8% [at 17.3 µM] (inactive),
C/C=C/C=C/[C@@H]1O[C@](O)([C@H](CC)C(=O)NC/C=C/C=C(\C)[C@@H](OC)[C@@H](C)C2OC(/C=C/C=C/C=C(\C)C(=O)c3c(O)cc[nH]c3=O)[C@H](O)[C@@H]2O)[C@H](O)[C@H](O)C1(C)C (some centres undefined),89% [at 17.3 µM] (inactive),
C=C1CCC[C@]2(C)CC/C(=C(/CO)C(=O)OC)C[C@@H]12,,20.6 µM (active)
Cn1ncc2cc(-c3cnc(N)c(Cl)c3N3CCC4(CCNC4=O)CC3)ccc21,,2.31 µM (active) and 1.48 µM (active)
C=C1C(=O)O[C@@H]2C[C@@]3(C)CCC[C@H](C)C3=C[C@H]12,,13 µM (active)
O=C(CO)[C@@H](O)[C@H](O[C@@H]1O[C@H](CO)[C@H](O)[C@H](O)[C@H]1O)[C@H](O)CO,80.3% (inactive),
COc1cc(C2Oc3c(OC)cc(CCCO)cc3C2CO)ccc1O[C@H]1O[C@H](C)[C@@H](O)[C@H](O)[C@@H]1O (some centres undefined),80.9% [at 17.3 µM] (inactive),
Cc1noc(C)c1-c1cc(O)cc(C(O)c2ccccc2)c1 (centres undefined),,1.46 µM (active)
CC(=O)OC1C(O)C(C)(O)C(/C=C/C(=O)O)C2(C)CCCC(C)(C)C12 (centres undefined),55.1% (inactive),
CC1=CC(=O)C2C(C)(C)CCC[C@]2(C)[C@H]1CO (some centres undefined),67.5% (inactive),
CC1=C(C)C(=O)OC(C(C)C2CCC3C4CC=C5CC(OC6OC(COC7OC(CO)C(O)C(O)C7O)C(O)C(O)C6O)CC(O)C5(C)C4CCC23C)C1 (centres undefined),63.8% [at 17.3 µM] (inactive),
COc1c2cc(c(O[C@@H]3O[C@H](CO)[C@@H](O)[C@H](O)[C@H]3O)c1OC)CCCCC(O)CCc1ccc(O)c-2c1 (some centres undefined),56.8% [at 17.3 µM] (inactive),
CC[C@@H](Nc1c(Nc2cccc(C(=O)N(C)C)c2O)c(=O)c1=O)c1ccc(C)o1,58.5% (inactive),
Oc1cccc(-c2nc(N3CCOCC3)c3sccc3n2)c1,,0.82 µM (active)
C=C[C@H](/C=C\c1ccc(O)cc1)c1ccc(O)cc1,,18.4 µM (active)
C=C1CC2[C@@]3(C)C=CC(=O)C(C)(C)C3=C(O)C(=O)[C@@]2(C)C2(C(=O)OC)C(=O)C(C)OC(=O)[C@@]12C (some centres undefined),,10 µM (active)
C[C@@H](CC[C@@H]1[C@@]2(C)CCCC(C)(C)C2CC[C@@]1(C)O)CC(=O)O (some centres undefined),70.3% (inactive),
CC1(C)CC[C@]2(C(=O)O[C@@H]3O[C@H](CO)[C@@H](O)[C@H](O)[C@H]3O)CC[C@]3(C)C(=CCC4[C@@]5(C)CC[C@H](O[C@@H]6O[C@H](C(=O)O)[C@@H](O[C@@H]7O[C@H](CO)[C@@H](O)[C@H](O)[C@H]7O)[C@H](O)[C@H]6O[C@@H]6O[C@H](CO)[C@@H](O)[C@H](O)[C@H]6O)C(C)(C)C5CC[C@]43C)C2C1 (some centres undefined),93% [at 9.25 µM] (inactive),
Cc1cc2nc(NCCCO)n(CC(=O)c3cc(C(C)(C)C)c(O)c(C(C)(C)C)c3)c2cc1C,,8.2 µM (active)
O=S(=O)(Cc1ccccc1)Nc1ccc(-c2ccc3c(cnn3-c3ccc(F)cc3)c2)c(C(F)(F)F)c1,,16.4 µM (active)
C=C1CC23CC1CCC2C12OC(=O)C(C)(CCC1O)C2C3C(=O)O (centres undefined),59.3% (inactive),
Cc1cn(-c2cc(NC(=O)c3ccc(C)c(Nc4nccc(-c5cnccn5)n4)c3)cc(C(F)(F)F)c2)cn1,75.4% (inactive),
